Most compounds without a hit are left out; they make up all but 5.7% or so of the library.
DRD3 agonist: qHTS of D3 Dopamine Receptor Agonist: qHTS; 410,000 tested, 0.58% active; max activation, %; D3R DiscoveRx beta-arrestin cells, luminescence, 90 min; D(3) dopamine receptor (Homo sapiens), P35462; in the data active means max activation above about 30%
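Agonist-mode cell screen: cells plated at 1500/well and incubated overnight at 37 °C, then exposed to library compounds for 90 min at 37 °C. Detection reagent was added for 30–60 min at room temperature, and luminescence was read.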
GLP-1R agonist: qHTS of GLP-1 Receptor Agonists; Glucagon-like peptide 1 receptor (Homo sapiens), P43220; 380,000 tested, 0.007% active; HEK293 GLP-1R CRE-luciferase, luminescence, 4-6 h; cells express a hypersensitive GLP-1R form; AID 624172, 2012; Potency, µM (titrated, usually from 45.6 µM), actives largely listed as activators
D3 antag: qHTS of D3 Dopamine Receptor Antagonist: qHTS | D(3) dopamine receptor (Homo sapiens), P35462 | D3R cells, DiscoveRx beta-arrestin luminescence, antagonist mode; active compounds read low | max response, negative = inhibition, % | 360,000 tested, 2.5% active; in the data active means max response below about -50%; inconclusive means no clear call, values can overlap the other calls
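Cells expressing the human receptor were seeded at 1500 cells/well, incubated overnight at 37 degrees C in 5% CO2, then exposed to library compounds with dopamine controls for 90 minutes at 37 degrees C before luminescent detection.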
GLP1R inv ag: qHTS of GLP-1 Receptor Inverse Agonists (Inhibition Mode); Potency, µM (series often up to 38.3 µM), usual class: inhibitors; HEK293 GLP-1R CRE-luciferase, luminescence, 24 h; GLP-1R form is constitutively active; 410,000 tested, 1.6% active; further: nearly all actives have a fitted effect of over 55% in size
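Using stably transfected HEK293 (constitutively active GLP-1R, cAMP-luciferase reporter), compounds were incubated 24 hr and luciferase measured by luminescence.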
GLP1R cytotox: qHTS of GLP-1 Receptor Inverse Agonists: Cytotox Screen | HEK293 cAMP-luciferase reporter cells, luminescence, 24 h | Potency, µM (highest dose often 38.3 µM), most hits filed as inhibitors | 410,000 tested, 0.13% active | AID 624418, 2012;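 further: loss of luciferase light is scored as toxicity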
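Compound-treated cells are incubated 24 hr at 37 deg C under 5% CO2 after a 12 hour attachment period, then luciferase detection reagent is added and luminescence is measured following 12 min at room temperature; lowered signal indicates toxicity.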
ClpP mod: qHTS Assay for Activators of ClpP; Potency, µM (top dose mostly 57.5 µM); purified B. subtilis ClpP, FRET peptide cleavage, 20 min; 340,000 tested, 1.9% active; AID 651965, 2013; active means well fitted falling curve with a large enough effect; inconclusive means small, poorly fitted or top-dose-only effect; inactive means no such curve, though single readings can be large or run the other way; further: the source files actives as falling curves though it sought activators and does not explain the sign; nearly all actives have a fitted effect of over 65% in size
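Buffer: 100 mM Tris/HCl pH8, 100 mM KCl, 0.05% low protease BSA, 2.5% glycerol, 0.01% Tween-20. ClpP 10 microg/mL final; 20 min RT; delta FRET normalized to ADEP and DMSO controls.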
A number is an active result. Unless noted, the call rests on the fitted dose curve; in most records, active means well fitted curve in the direction sought with a large enough effect; inconclusive means small, poorly fitted or top-dose-only effect, or another doubt; inactive means no such curve, though single readings can be large; an effect the other way counts as inactive or inconclusive.

How did Cc1cc(C)c(C#N)c(N2CCCC(C(N)=O)C2)n1 (stereo unspecified) do in these assays?
DRD3 agonist: inactive; GLP-1R agonist: inactive; D3 antag: inactive; GLP1R inv ag: inactive; GLP1R cytotox: inactive; ClpP mod: 3.5µM

Results for CCOC(=O)Cc1nn(Cc2nc(-c3ccc(C#N)cc3)cs2)c(=O)c2ccccc12 ?
DRD3 agonist: 30.5; GLP-1R agonist: inactive; D3 antag: inactive; GLP1R inv ag: inactive; GLP1R cytotox: inactive

Results for CSCC[C@H](NC(=O)c1ccc(Cl)c([N+](=O)[O-])c1)c1nc2ccccc2[nH]1 ?
DRD3 agonist: inactive; GLP-1R agonist: inactive; D3 antag: -95; GLP1R inv ag: inactive; GLP1R cytotox: inconclusive; ClpP mod: inactive

What do the screens show for `Cc1ccc2nc3ccc(N4CCCC4)nn3c(=O)c2c1`?
DRD3 agonist: inactive; GLP-1R agonist: inactive; D3 antag: inactive; GLP1R inv ag: inactive; GLP1R cytotox: inactive; ClpP mod: inactive

How did CCOC(=O)c1ccccc1NC(=O)/C(C)=C/C(=O)O do in these assays?
DRD3 agonist: inactive; GLP-1R agonist: inactive; D3 antag: inactive; GLP1R inv ag: inactive; GLP1R cytotox: inactive; ClpP mod: inconclusive

What do the screens show for `C/C(=N\NC(=O)c1ccc(F)cc1)c1ccccn1`?
DRD3 agonist: inactive; GLP-1R agonist: inactive; D3 antag: -113; GLP1R inv ag: 1.1µM; GLP1R cytotox: inactive; ClpP mod: inactive

How did CCNc1nc(C23CC4CC(CC(C4)C2)C3)cs1 do in these assays?
DRD3 agonist: inactive; GLP-1R agonist: inactive; D3 antag: inactive; GLP1R inv ag: 2.8µM; GLP1R cytotox: inactive

Results for CCOC(=O)c1ccc(S(=O)(=O)N2CCN(CC(=O)NC(=O)NC(C)(C)C)CC2)cc1 ?
DRD3 agonist: inactive; GLP-1R agonist: inactive; D3 antag: -71.5; GLP1R inv ag: inactive; GLP1R cytotox: inactive; ClpP mod: inactive

What do the screens show for `COc1ccccc1C(=O)N1CCN(Cc2cc(=O)oc3cc(C)ccc23)CC1`?
DRD3 agonist: inactive; GLP1R inv ag: inactive; GLP1R cytotox: inactive; ClpP mod: inactive

Results for C=CCN(CC=C)C(=S)NC(=O)c1ccc(OC)cc1 ?
DRD3 agonist: inactive; GLP-1R agonist: inactive; D3 antag: -69; GLP1R inv ag: inconclusive; GLP1R cytotox: 0.63µM; ClpP mod: inactive

Results for Cc1cc(C)cc(NC(=O)CCS(=O)(=O)c2ccc3c(c2)oc(=O)n3C)c1 ?
DRD3 agonist: inactive; GLP1R inv ag: inactive; GLP1R cytotox: inactive; ClpP mod: inactive

What do the screens show for `O=C(NC(=S)N(Cc1ccccc1)Cc1ccccc1)c1ccccc1F`?
DRD3 agonist: inactive; GLP-1R agonist: inactive; D3 antag: -69; GLP1R inv ag: inconclusive; GLP1R cytotox: inactive; ClpP mod: inactive

How did Cc1ccc(C(=O)C2=C(O)C(=O)N(Cc3cccnc3)C2c2cccc(Oc3ccccc3)c2)o1 (stereo unspecified) do in these assays?
DRD3 agonist: inactive; GLP-1R agonist: inactive; D3 antag: -69.3; GLP1R inv ag: inactive; GLP1R cytotox: inactive; ClpP mod: inactive

What do the screens show for `COc1cc2sc3ccc(-c4ccc(CN5CCOCC5)cc4)cc3c(=O)c2cc1OC`?
DRD3 agonist: 118; GLP-1R agonist: inactive; D3 antag: inactive; GLP1R inv ag: inactive; GLP1R cytotox: inactive; ClpP mod: inconclusive

What do the screens show for `COc1ccc(NC(=O)CCCC(=O)O)cc1Cl`?
DRD3 agonist: inactive; GLP-1R agonist: inactive; D3 antag: -50; GLP1R inv ag: inactive; GLP1R cytotox: inactive; ClpP mod: inactive

How did CCOC(=O)c1c(NC(=O)c2ccc(C)cc2)sc2c1CCCCC2 do in these assays?
DRD3 agonist: inactive; GLP1R inv ag: inactive; GLP1R cytotox: inactive; ClpP mod: inactive

Results for CCC(=O)N1CCN(c2ccc(NC(=O)c3ccco3)cc2Cl)CC1 ?
DRD3 agonist: inactive; GLP-1R agonist: inactive; D3 antag: inactive; GLP1R inv ag: inactive; GLP1R cytotox: inactive; ClpP mod: inactive

How did C=C(NNC(C)=O)c1ccc(O)cc1 do in these assays?
ClpP mod: inactive

How did CCc1ccc(S(=O)(=O)c2nnn3c2nc(NC(C)C)c2cc(Cl)ccc23)cc1 do in these assays?
DRD3 agonist: inactive; GLP1R inv ag: inactive; GLP1R cytotox: inactive; ClpP mod: inactive

What do the screens show for `CS(=O)(=O)c1ccc(C(=O)OCC(=O)N2CCCC2)cc1[N+](=O)[O-]`?
ClpP mod: inactive

Results for CCN(c1ccccc1)S(=O)(=O)c1cc(C(=O)NCC(c2ccco2)N2CCCCC2)ccc1C (stereo unspecified) ?
DRD3 agonist: inactive; GLP-1R agonist: inactive; D3 antag: inactive; GLP1R inv ag: 8.9µM; GLP1R cytotox: inconclusive; ClpP mod: inactive

Results for COCCCNC(=O)CC(c1cc(OC)c(OC)c(OC)c1)N1Cc2ccccc2C1=O (stereo unspecified) ?
DRD3 agonist: inactive; GLP-1R agonist: inactive; GLP1R inv ag: inactive; GLP1R cytotox: inactive; ClpP mod: inactive

How did Cc1csc(NC(=O)c2sc3nc(-c4cccs4)ccc3c2N)n1 do in these assays?
DRD3 agonist: 39; GLP-1R agonist: inactive; D3 antag: inactive; GLP1R inv ag: inactive; GLP1R cytotox: inactive; ClpP mod: inactive

What do the screens show for `CCOC(=O)c1cc(-c2ccc(F)cc2)n(CCC(=O)NC2CCN(Cc3ccccc3)CC2)c1C`?
DRD3 agonist: inactive; GLP-1R agonist: inactive; D3 antag: inactive; GLP1R inv ag: 7.94µM; GLP1R cytotox: inconclusive; ClpP mod: inactive

What do the screens show for `CC(=O)NC1(C2CCCCC2=O)CCCCC1` (stereo unspecified)?
DRD3 agonist: inactive; GLP-1R agonist: inactive; D3 antag: -65; GLP1R inv ag: inactive; GLP1R cytotox: inactive; ClpP mod: inactive

Results for CC(C)c1ccc(C(=O)CN2C(=O)NC3(CCc4ccccc43)C2=O)cc1 (stereo unspecified) ?
DRD3 agonist: inactive; GLP-1R agonist: inactive; D3 antag: inconclusive; GLP1R inv ag: 2.51µM; GLP1R cytotox: inactive; ClpP mod: inactive

What do the screens show for `CCOC(=O)C(=CNc1cc(C)ccc1C)C(=O)OCC`?
DRD3 agonist: inactive; GLP-1R agonist: inactive; D3 antag: inactive; GLP1R inv ag: inactive; GLP1R cytotox: inconclusive; ClpP mod: inactive

How did CCN1CCn2c3c(c4cc(Cl)ccc42)CCCC31 (stereo unspecified) do in these assays?
DRD3 agonist: inactive; GLP-1R agonist: inactive; D3 antag: inactive; GLP1R inv ag: inconclusive; GLP1R cytotox: inactive; ClpP mod: 15.8µM

Screening results deposited in PubChem by National Center for Advancing Translational Sciences (NCATS).
